From a collection of fitness landscapes (doi:10.1126/science.1257360) come the findings set out here.

Whole data set: some 140,000 sequences, median “enrichment ratio after two sorts for PhoP signalling” near 0, cut for the highest 2% near 11. The list comes from a sample in which the highest values are over-represented; it also holds similar and randomly drawn sequences.

B1: PhoQ; a variant is named by its letters at X, in order, P23837 (parent)
chain: MKKLLRLFFPLSLRVRFLLATAAVVLVLSLAYGMVALIGYSVSFDKTTFRLLRGESNLFYTLAKWENNKLHVELPENIDKQSPTMTLIYDENGQLLWAQRDVPWLMKMIQPDWLKSNGFHEIEADVNDTSLLLSGDHSIQQQLQEVREDDDDAEMTHSVAVNVYPATSRMPKLTIVVVDTIPVELKSSYMVWSWFIYVLSANLLLVIPLLWVAAWWSLRPIEALAKEVRELEEHNRELLNPATTRELTSLVRNLNRLLKSERERYDKYRTTLTDLTHSLKTPLXXLQXXLRSLRSEKMSVSDAEPVMLEQISRISQQIGYYLHRASMRGGTLLSRELHPVAPLLDNLTSALNKVYQRKGVNISLDISPEISFVGEQNDFVEVMGNVLDNACKYCLEFVEISARQTDEHLYIVVEDDGPGIPLSKREVIFDRGQRVDTLRPGQGVGLAVAREITEQYEGKIVAGESMLGGARMEVIFGRQHSAPKDE

The experiment covers variants of B1. In words: enrichment ratio after two sorts for PhoP signalling (ratio (wild type AVST 3.29)); higher = more functional. Conditions: with PhoP (E. coli).
For the variant GMCC, the enrichment ratio was ≤ 0.25.
With FQGH, the enrichment ratio is ≤ 0.25.
For NRAM the value was ≤ 0.25; for KRFS, ≤ 0.25.
For CNWS the value was ≤ 0.25.
In the case of RPDF, the enrichment ratio is ≤ 0.25.
With KFLF, the enrichment ratio was ≤ 0.25.
Turning to SCDN, the enrichment ratio was ≤ 0.25.
Consider PMCH, for which the enrichment ratio is ≤ 0.25.
Regarding MMTI, the enrichment ratio was ≤ 0.25.
Take TSEI: the enrichment ratio came out at 15.3.
The value for TSHF was 13.4.
As for MMTA, the enrichment ratio was ≤ 0.25.
The value for LCTA was ≤ 0.25.
For WSEI the value was ≤ 0.25.
For TSTA the value was 14.2.
In the case of KSEI, the enrichment ratio is ≤ 0.25.
On to WITI, for which the enrichment ratio is ≤ 0.25.
TSTI: the enrichment ratio stood at 22.
In the case of TSHE, the enrichment ratio was 5.88.
In the case of KSHF, the enrichment ratio was ≤ 0.25.
Turning to LGWN, the enrichment ratio was ≤ 0.25.
The value for TWGR was ≤ 0.25; that for FHQM was ≤ 0.25.
For TARV the value was ≤ 0.25.
For QSIY the value was ≤ 0.25; for TSHQ, 11.8; for KSHQ, ≤ 0.25.
On to THHQ, for which the enrichment ratio was ≤ 0.25.
Regarding DFQV, the enrichment ratio was ≤ 0.25.
The value for WHCG was ≤ 0.25; that for AQTC was 9.55.
The value for AQLT was 8.16; that for AQCN was 4.1; that for AQLA was 19.
The value for AQLN was 31.6; that for AQTK was ≤ 0.25.
In the case of AQNL, the enrichment ratio was ≤ 0.25.
For the variant AQLS, the enrichment ratio stood at 10.2.
For AQTS the value was 12.8; for FEWS, ≤ 0.25; for RCQR, ≤ 0.25.
The value for FLMM was 1.72; that for YNDD was ≤ 0.25; that for IFQD was ≤ 0.25.
For AKFS the value was ≤ 0.25.
TMMH: the enrichment ratio is 5.83.
With TMCV, the enrichment ratio amounted to 13.2.
On to HACH, for which the enrichment ratio was ≤ 0.25.
Consider DMCV, for which the enrichment ratio was ≤ 0.25.
For TMCG the value was 15; for TMIE, ≤ 0.25.
Consider EMCG, for which the enrichment ratio is ≤ 0.25.
Consider TMPE, for which the enrichment ratio is ≤ 0.25.
As for TMCE, the enrichment ratio amounted to 21.2.
For the variant TMCH, the enrichment ratio stood at 15.9.
Turning to KMCG, the enrichment ratio was ≤ 0.25.
The value for NNCV was ≤ 0.25; that for NTFT was ≤ 0.25.
In the case of DACN, the enrichment ratio is ≤ 0.25.
In the case of YKFT, the enrichment ratio is ≤ 0.25.
The value for VRAW was ≤ 0.25.
On to EVCN, for which the enrichment ratio was ≤ 0.25.
For PEAM the value was ≤ 0.25; for EYVE, ≤ 0.25; for HGYS, ≤ 0.25.
As to QTTN, the enrichment ratio was ≤ 0.25.
The value for SFNA was ≤ 0.25; that for MWTS was ≤ 0.25; that for PLKT was ≤ 0.25.
For the variant RNTM, the enrichment ratio was ≤ 0.25.
For WPSM the value was ≤ 0.25; for TMGE, 14.8; for MMSE, ≤ 0.25.
For DMSE, the enrichment ratio is ≤ 0.25.
TMCS: the enrichment ratio turned out to be 16.8.
For TMNE, the enrichment ratio is ≤ 0.25.
As for TMKE, the enrichment ratio is 13.6.
The value for TMWI was ≤ 0.25.
The value for NMKE was ≤ 0.25; that for TMSE was 15.9.
TMPA: the enrichment ratio was ≤ 0.25.
Turning to THGE, the enrichment ratio was ≤ 0.25.
Turning to NHGE, the enrichment ratio is ≤ 0.25.
For DFCK the value was ≤ 0.25.
For IFAG the value was ≤ 0.25.
ECNL: the enrichment ratio was ≤ 0.25.
The value for KFQG was ≤ 0.25.
In the case of GWTL, the enrichment ratio was ≤ 0.25.
DYTL: the enrichment ratio was ≤ 0.25.
The value for YESY was ≤ 0.25; that for RHIC was 0.278.
The value for ATKV was ≤ 0.25; that for IHFF was ≤ 0.25; that for YYCV was ≤ 0.25.
For TMCI the value was 12.4; for NMCT, ≤ 0.25.
On to DMCT, for which the enrichment ratio was ≤ 0.25.
The value for TMCT was 19.5; that for TMCK was 3.91.
As for TMCA, the enrichment ratio is 8.5.
For YSWE the value was ≤ 0.25.
The value for AFNE was ≤ 0.25; that for WHNP was ≤ 0.25.
The value for SFAG was 0.768.
With SQAG, the enrichment ratio is 25.9.
The value for STAG was 9.55.
As for SEAG, the enrichment ratio stood at 12.1.
With SAVG, the enrichment ratio stood at 0.763.
Turning to SAAG, the enrichment ratio stood at 14.1.
As for SPAG, the enrichment ratio is ≤ 0.25.
For KYAG the value was ≤ 0.25.
The value for DPAG was ≤ 0.25.
On to RRVI, for which the enrichment ratio is ≤ 0.25.
As to FDPS, the enrichment ratio is ≤ 0.25.
Turning to DHTW, the enrichment ratio is ≤ 0.25.
Consider SYMG, for which the enrichment ratio came to 12.5.
For SYEG the value was ≤ 0.25; for DPMG, ≤ 0.25; for SYIG, 11.3.
Regarding SYHG, the enrichment ratio was ≤ 0.25.
On to KYIG, for which the enrichment ratio was ≤ 0.25.
As for SDIG, the enrichment ratio was ≤ 0.25.
For STMG the value was 9.85; for SQMG, 20.8.
The value for WYLE was ≤ 0.25.
Take LKTQ: the enrichment ratio is ≤ 0.25.
HHMC: the enrichment ratio was ≤ 0.25.
For FFEW the value was ≤ 0.25; for SADI, ≤ 0.25.
The value for SNGG was 7.77.
As to TNLA, the enrichment ratio was 8.08.
For the variant RGND, the enrichment ratio was ≤ 0.25.
NGNG: the enrichment ratio was ≤ 0.25.
The value for AQNG was 28.2.
Take IQNG: the enrichment ratio was ≤ 0.25.
Regarding PGNG, the enrichment ratio is ≤ 0.25.
In the case of NQNG, the enrichment ratio was ≤ 0.25.
In the case of TGNG, the enrichment ratio was 23.3.
With VKSA, the enrichment ratio is ≤ 0.25.
For NIRT the value was ≤ 0.25; for AVYH, 0.253.
For INLE the value was ≤ 0.25; for SRTL, 0.897; for CTTL, ≤ 0.25.
As to DITL, the enrichment ratio was ≤ 0.25.
With SSTL, the enrichment ratio was 14.
Consider GMTL, for which the enrichment ratio was 15.2.
For KYTL the value was ≤ 0.25; for LTTL, ≤ 0.25; for GVTL, 8.09.
For SFTL the value was 1.44; for FVTL, 1.5; for SITL, 18.5.
For TTTL, the enrichment ratio was 13.4.
